# Several values for one entry are separate records, joined by “and”; a condition that tells them apart may be missing. Equal entries are not always repeated. Some structures have more than one record in an assay (separate samples or runs), and their calls can disagree. Activity calls are given as the source filed them. The calls were made as follows: active = hit-call score of the fitted dose curve at least 0.9, where 1 is the maximum; inactive = score below 0.9.
# Key:
# [1] = BSK_CASM3C_SRB: Viability Assessment in the BioMAP Diversity Plus: CASM3C Assay (AID 2283050); settings: primary human coronary artery smooth muscle cells
# [2] = read-out: Thrombomodulin, THBD (gene 7056); assay: BSK_CASM3C_Thrombomodulin: BioMAP Diversity Plus: CASM3C Assay for Thrombomodulin Biomarker Activity (AID 2283051); settings: primary human coronary artery smooth muscle cells; actives raise or lower the signal;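 also: thrombomodulin protein level measured by ELISA 24 h after dosing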
# [3] = read-out: Tissue Factor, F3 (gene 2152); assay: BSK_CASM3C_TissueFactor: BioMAP Diversity Plus: CASM3C Assay for Tissue Factor Biomarker Activity (AID 2283052); settings: primary human coronary artery smooth muscle cells; actives raise or lower the signal;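 also: cell surface tissue factor protein level read by ELISA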
# [4] = read-out: Interferon-gamma inducible Protein 10 (IP10), CXCL10 (gene 3627); assay: BSK_hDFCGF_IP10: BioMAP Diversity Plus: hDFCGF Assay for Interferon-gamma inducible Protein 10 (IP10) Biomarker Activity (AID 2283053); settings: primary human foreskin fibroblasts; actives raise or lower the signal
# Procedure, shortened: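 IP-10 levels, quantified by ELISA, are taken from human foreskin fibroblast cultures 24 h after chemical treatment, with DMSO serving as negative control and baseline for bidirectional analysis.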
# [5] = read-out: Urokinase-type plasminogen activator receptor (uPAR), PLAUR (gene 5329); assay: BSK_CASM3C_uPAR: BioMAP Diversity Plus: CASM3C Assay for Urokinase-type plasminogen activator receptor (uPAR) Biomarker Activity (AID 2283054); settings: primary human coronary artery smooth muscle cells; actives raise or lower the signal;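 also: cell-surface uPAR protein level quantified by ELISA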
# [6] = read-out: Vascular cell adhesion molecule 1 (VCAM1), VCAM1 (gene 7412); assay: BSK_CASM3C_VCAM1: BioMAP Diversity Plus: CASM3C Assay for Vascular cell adhesion molecule 1 (VCAM1) Biomarker Activity (AID 2283055); settings: primary human coronary artery smooth muscle cells; actives raise or lower the signal;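 also: VCAM-1 protein level quantified by ELISA on the cells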
# [7] = read-out: Collagen III, COL3A1 (gene 1281); assay: BSK_hDFCGF_CollagenIII: BioMAP Diversity Plus: hDFCGF Assay for Collagen III Biomarker Activity (AID 2283056); settings: primary human foreskin fibroblasts; actives raise or lower the signal
# Procedure, shortened: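 hDFCGF primary human dermal fibroblasts; 24 h chemical exposure; collagen III by ELISA; bidirectional curve fit vs DMSO baseline (gain or loss of signal).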
# [8] = read-out: Epidermal growth factor receptor (EGFR), EGFR (gene 1956); assay: BSK_hDFCGF_EGFR: BioMAP Diversity Plus: hDFCGF Assay for Epidermal growth factor receptor (EGFR) Biomarker Activity (AID 2283057); settings: primary human foreskin fibroblasts; actives raise or lower the signal
# Procedure, shortened: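 Measured by ELISA: EGFR levels on primary human foreskin fibroblasts 24 h after chemical treatment, analysed relative to DMSO with bidirectional fitting.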
# [9] = read-out: Interleukin-8 (IL8), CXCL8 (gene 3576); assay: BSK_hDFCGF_IL8: BioMAP Diversity Plus: hDFCGF Assay for Interleukin-8 (IL8) Biomarker Activity (AID 2283058); settings: primary human foreskin fibroblasts; actives raise or lower the signal
# Procedure, shortened: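 ELISA read-out of IL-8 from primary human foreskin fibroblast cultures taken 24 h after dosing; values are bidirectional fits relative to DMSO vehicle.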
# [10] = read-out: Macrophage colony-stimulating factor (MCSF), CSF1 (gene 1435); assay: BSK_hDFCGF_MCSF: BioMAP Diversity Plus: hDFCGF Assay for Macrophage colony-stimulating factor (MCSF) Biomarker Activity (AID 2283060); settings: primary human foreskin fibroblasts; actives raise or lower the signal
# Procedure, shortened: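 ELISA read-out of M-CSF in human dermal foreskin fibroblast cultures, 24 h after chemical dosing; gain or loss of signal fitted bidirectionally relative to DMSO baseline.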
# [11] = BSK_hDFCGF_SRB: Viability Assessment in the BioMAP Diversity Plus: hDFCGF Assay (AID 2283061); settings: primary human foreskin fibroblasts;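 also: cells exposed to compound for 24 h before the read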
# Procedure, shortened: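 Primary human foreskin fibroblasts; 24 h post-dose; fixed 10% TCA, stained 0.1% SRB, A560 read; total protein as overt cytotoxicity measure; curves fit bidirectionally vs DMSO control.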
# [12] = read-out: TIMP metallopeptidase inhibitor 1 (TIMP1), TIMP1 (gene 7076); assay: BSK_hDFCGF_TIMP1: BioMAP Diversity Plus: hDFCGF Assay for TIMP metallopeptidase inhibitor 1 (TIMP1) Biomarker Activity (AID 2283062); settings: primary human foreskin fibroblasts; actives raise or lower the signal
# Procedure, shortened: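 ELISA readout of TIMP-1 from human dermal foreskin fibroblast cultures 24 h post-dosing. Curves were fitted in both directions against DMSO baseline, with SRB total-protein staining in parallel cultures as a cytotoxicity check.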
# [13] = read-out: Monokine induced gamma interferon (MIG), CXCL9 (gene 4283); assay: BSK_hDFCGF_MIG: BioMAP Diversity Plus: hDFCGF Assay for Monokine induced gamma interferon (MIG) Biomarker Activity (AID 2283063); settings: primary human foreskin fibroblasts; actives raise or lower the signal
# Procedure, shortened: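 Fibroblasts (human foreskin, primary) dosed, 24 h, MIG by ELISA; fit bidirectional vs DMSO.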
# [14] = read-out: Matrix Metallopeptidase 1 (MMP1), MMP1 (gene 4312); assay: BSK_hDFCGF_MMP1: BioMAP Diversity Plus: hDFCGF Assay for Matrix Metallopeptidase 1 (MMP1) Biomarker Activity (AID 2283064); settings: primary human foreskin fibroblasts; actives raise or lower the signal
# Procedure, shortened: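 Primary human foreskin fibroblasts in the hDFCGF system were dosed with test chemical, and MMP1 was measured by ELISA 24 h later. Values come from bidirectional curve fitting against the DMSO baseline.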
# [15] = read-out: Vascular cell adhesion molecule 1 (VCAM1), VCAM1 (gene 7412); assay: BSK_hDFCGF_VCAM1: BioMAP Diversity Plus: hDFCGF Assay for Vascular cell adhesion molecule 1 (VCAM1) Biomarker Activity (AID 2283065); settings: primary human foreskin fibroblasts; actives raise or lower the signal
# Procedure, shortened: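 ELISA read-out of VCAM-1 on human skin fibroblasts, 24 h post-dose; gain or loss of signal fitted bidirectionally against DMSO baseline.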
# [16] = read-out: Plasminogen activator inhibitor-1 (PAI1), SERPINE1 (gene 5054); assay: BSK_hDFCGF_PAI1: BioMAP Diversity Plus: hDFCGF Assay for Plasminogen activator inhibitor-1 (PAI1) Biomarker Activity (AID 2283066); settings: primary human foreskin fibroblasts; actives raise or lower the signal
# Procedure, shortened: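 PAI-1 levels, determined by ELISA, served as the endpoint in human foreskin fibroblast cultures exposed to compound for 24 h, with DMSO as baseline.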
# [17] = read-out: Intercellular Adhesion Molecule 1 (ICAM1), ICAM1 (gene 3383); assay: BSK_KF3CT_ICAM1: BioMAP Diversity Plus: KF3CT Assay for Intercellular Adhesion Molecule 1 (ICAM1) Biomarker Activity (AID 2283067); settings: primary human keratinocytes with fibroblasts; actives raise or lower the signal
# Procedure, shortened: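 ELISA readout of ICAM-1; KF3CT human skin co-culture (keratinocytes + foreskin fibroblasts), 24 h post-dose; gain/loss fit vs DMSO baseline.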
# [18] = read-out: Interferon-gamma inducible Protein 10 (IP10), CXCL10 (gene 3627); assay: BSK_KF3CT_IP10: BioMAP Diversity Plus: KF3CT Assay for Interferon-gamma inducible Protein 10 (IP10) Biomarker Activity (AID 2283068); settings: primary human keratinocytes with fibroblasts; actives raise or lower the signal
# Procedure, shortened: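 ELISA read-out of IP-10 after 24 h chemical dosing of human skin primary co-culture (keratinocytes, foreskin fibroblasts). Gain or loss of signal relative to DMSO, bidirectional curve fit.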
# [19] = BSK_KF3CT_SRB: Viability Assessment in the BioMAP Diversity Plus: KF3CT Assay (AID 2283069); settings: primary human keratinocytes with fibroblasts;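 also: total protein by sulforhodamine B staining as a cytotoxicity measure; read 24 h after compound addition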
# Procedure, shortened: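 Human primary keratinocyte plus foreskin fibroblast co-culture exposed to chemicals for 24 h. Total protein measured by 0.1% sulforhodamine B staining after 10% TCA fixation, read at 560 nm; bidirectional fitting versus DMSO baseline.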
# [20] = BSK_hDFCGF_Proliferation: Cell Proliferation Assessment in the BioMAP Diversity Plus: hDFCGF Assay (AID 2283059); settings: primary human foreskin fibroblasts;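 also: curves fitted for both rise and fall of signal versus DMSO baseline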
# Procedure, shortened: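 Sub-confluent human foreskin fibroblast cultures receive test chemical […]. Relative cell number is quantified by sulforhodamine B staining (0.1%, after 10% TCA fixation) at 560 nm, with bidirectional fitting referenced to DMSO.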
smiles,measurement,setting,value
NC(=O)C(F)(F)C(F)(F)C(F)(F)C(F)(F)F,outcome,[1],inactive
same,outcome,[2],inactive
same,outcome,[3],inactive
same,outcome,[4],inactive
same,outcome,[5],inactive
same,outcome,[6],inactive
same,outcome,[7],inactive
same,outcome,[8],inactive
same,outcome,[9],inactive
same,outcome,[10],inactive
same,outcome,[11],inactive
same,outcome,[12],inactive
same,outcome,[13],inactive
same,outcome,[14],inactive
same,outcome,[15],inactive
same,outcome,[16],inactive
same,outcome,[17],inactive
same,outcome,[18],inactive
same,outcome,[19],inactive
O=C(O)C(F)(F)C(F)(F)C(F)(F)C(F)(F)C(F)(F)C(F)(F)C(F)(F)C(F)(F)C(F)(F)C(F)(F)C(F)(F)C(F)(F)F,outcome,[1],inactive
same,AC50,[2],13.3 µM (active)
same,outcome,[2],inactive
same,outcome,[3],inactive
same,AC50,[4],1.86 µM (active) and 1.07 µM (active)
same,outcome,[5],inactive
same,AC50,[6],7.09 µM (active) and 4.44 µM (active)
same,AC50,[7],2.45 µM (active) and 896 nM (active)
same,outcome,[8],inactive
same,outcome,[9],inactive
same,AC50,[20],2.47 µM (active)
same,outcome,[20],inactive
same,AC50,[10],6.46 µM (active)
same,outcome,[10],inactive
same,AC50,[11],6.27 µM (active)
same,outcome,[11],inactive
same,outcome,[12],inactive
same,AC50,[13],2.35 µM (active) and 1.17 µM (active)
same,AC50,[14],1.6 µM (active)
same,outcome,[14],inactive
same,outcome,[16],inactive
same,outcome,[17],inactive
same,AC50,[18],22.5 µM (active)
same,outcome,[18],inactive
same,outcome,[19],inactive
C=CC(F)(F)C(F)(F)C(F)(F)C(F)(F)C(F)(F)C(F)(F)C(F)(F)C(F)(F)F,outcome,[1],inactive
same,outcome,[2],inactive
same,outcome,[3],inactive
same,outcome,[4],inactive
same,outcome,[5],inactive
same,outcome,[6],inactive
same,outcome,[7],inactive
same,AC50,[8],270 nM (active)
same,outcome,[8],inactive
same,outcome,[9],inactive
same,outcome,[20],inactive
same,outcome,[10],inactive
same,outcome,[11],inactive
same,outcome,[12],inactive
same,outcome,[13],inactive
same,outcome,[14],inactive
same,outcome,[16],inactive
same,outcome,[17],inactive
same,outcome,[18],inactive
same,outcome,[19],inactive
FC(F)(F)C(F)(F)C(F)(F)C(F)(F)C(F)(F)C(F)(F)C(F)(F)C(F)(F)CCS,outcome,[1],inactive
same,outcome,[2],inactive
same,AC50,[3],43.8 nM (active)
same,outcome,[3],inactive
same,outcome,[4],inactive
same,outcome,[5],inactive
same,outcome,[6],inactive
same,outcome,[7],inactive
same,outcome,[8],inactive
same,outcome,[20],inactive
same,outcome,[10],inactive
same,outcome,[11],inactive
same,outcome,[12],inactive
same,outcome,[13],inactive
same,outcome,[14],inactive
same,outcome,[16],inactive
same,outcome,[17],inactive
same,outcome,[18],inactive
same,outcome,[19],inactive

# — PubChem BioAssay (EPA / NIEHS)
